# Hsp70 act = Hsp70 transcriptional activators, primary screen, cell-based, HeLa, Hsp70 promoter luciferase, luminescence, 10 µM. HeLa Hsp70 promoter luciferase reporter; scaled: vehicle 0, proteasome-inhibitor control 100%. AID 1203, 2008. 0.04% of 200,000 active. activation, % at 10 µM;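 active means activation above the mean across all tested compounds plus 3 SD, cutoff set per campaign, cut at about 5.5% in these data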;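 further: 100% = MG132 at 30 µM as the positive control and 0% = DMSO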
# S1P4 antag = S1P4 receptor antagonists, primary screen, cell-based. Sphingosine 1-phosphate receptor 4 (Homo sapiens), O95977. S1P4-expressing cells, antagonist mode, reporter read-out. inhibition, % at 4.98 µM. 0.26% of 220,000 active; in the data active means inhibition above about 29%;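 further: 0% = wells stimulated with agonist and 100% = vehicle wells without agonist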
# Target sequence (O95977 whole entry, looked up): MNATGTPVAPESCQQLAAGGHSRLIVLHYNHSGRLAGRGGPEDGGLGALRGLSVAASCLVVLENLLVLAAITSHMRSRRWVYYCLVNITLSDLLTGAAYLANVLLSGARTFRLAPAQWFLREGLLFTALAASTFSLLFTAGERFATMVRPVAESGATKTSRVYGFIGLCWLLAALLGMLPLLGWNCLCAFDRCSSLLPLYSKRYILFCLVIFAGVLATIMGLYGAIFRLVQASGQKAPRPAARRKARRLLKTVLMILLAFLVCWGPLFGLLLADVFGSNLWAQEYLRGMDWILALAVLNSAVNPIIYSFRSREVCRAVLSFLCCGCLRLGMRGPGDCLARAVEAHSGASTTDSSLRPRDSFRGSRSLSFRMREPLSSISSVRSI
# S1P4 ag = S1P4 receptor agonists, primary screen, cell-based; S1P4-expressing cell line, agonist reporter assay; 0.35% of 220,000 active; AID 1509, 2009; activation, % at 4.98 µM; in the data active means activation above about 11%;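 further: 0% = DMSO vehicle and 100% = reference agonist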
# S1P3 antagonist = S1P3 receptor antagonists, primary screen, cell-based. Sphingosine 1-phosphate receptor 3 (Homo sapiens), Q99500. CHO S1P3 NFAT-BLA reporter, FRET fluorescence, antagonist mode. inhibition, % at 4.98 µM. 0.27% of 170,000 active;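 active means inhibition above the plate cutoff, the mean inhibition of test wells on that plate plus 3 SD, cut at about 28% in these data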;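 further: cells challenged with S1P at its EC80 of 0.8 µM; blue over green emission ratio from cleaved BLA substrate after 4 h stimulation; 0% = S1P-stimulated wells and 100% = unstimulated DMSO-only wells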
# HSF1 inhib = HSF1 inhibitors in luciferase reporter cells, primary screen, cell-based, NIH3T3, luminescence; NIH3T3-HGL HSE-luciferase, MG132-induced, luminescence 8 h; stronger effect = lower value; activity change, negative = inhibition, % at 7.5 µM (by protocol); AID 2098, 2009; 0.77% of 300,000 active;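 active means more than half of replicate wells show activity change below -50%, luminescence cut by over half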;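 further: luciferase reports HSF-1 transcriptional activity via heat shock element; 0% = median of DMSO wells and -100% = zero luminescence signal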
# HSF-1 act = HSF-1 activators, primary screen, NIH3T3-HGL cells, MG132 stress, luminescence, single point. activation, % at 9 µM. 1.7% of 300,000 active. AID 504408, 2011. NIH3T3-HGL HSF-1 luciferase reporter, 8 h; 100% = twice DMSO control signal;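 active means mean replicate activation of at least 50% with a set share of replicates each reaching 50%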;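 further: 0% = median of the neutral control wells and 100% = twice that signal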
# Active calls of the source: *; . = no result given. In the library only some 2.9% were active in any assay of this set; here they are far more common.
SMILES,Hsp70 act,S1P4 antag,S1P4 ag,S1P3 antagonist,HSF1 inhib,HSF-1 act
Cc1cnn(-c2cc(N/N=C/c3ccccc3)ncn2)c1,0,2,-1,.,12,5
O=C(CCC1CCN(C(=O)c2ccccc2Cl)CC1)NCc1ccc(F)cc1,.,.,.,.,5,11
CCOC(=O)c1csc(COc2ccc(OC)cc2)n1,.,0,-1,8,22,64*
O=C1NC(=O)/C(=C\c2ccc(OCc3cccc(C(=O)O)c3)c(Cl)c2)N1,0,-6,0,-9,-55*,-65
Cc1ccc(NC(=O)c2cnc3ccccc3n2)cc1C,.,6,0,6,23,62*
Cc1nc2c(-c3ccccc3)cnn2c(N)c1-c1ccccc1,.,.,.,.,-87*,-89
CC(C)=NOCc1ccc(-c2cn([C@@H]3COC[C@H]3O)nn2)cc1,0,14,0,0,.,.
C=CCOc1ccc(/C=C/C(=O)OCC(=O)NCC2CCCCC2)cc1,.,.,.,.,-68*,-76
N/C(=N\OC(=O)C1CCCCC1)c1ccc(Cl)cc1,.,.,.,.,39,85*
c1ccc(N2CC3CCc4ccccc4C3=N2)cc1 (stereo not given),.,-8,11,2,23,57*
O=C(NCc1nnc(SCc2ccccc2)n1-c1ccccc1)C12CC3CC(CC(C3)C1)C2,0,-3,1,-3,35,90*
CCC(=O)Nc1ccccc1N1CCN(c2ccc(F)cc2)CC1,.,.,.,.,2,-13
COc1ccc(Cn2nnnc2C(c2ccccc2Cl)N2CCC(C(N)=O)CC2)cc1 (stereo not given),0,-12,1,.,-51*,-64
CCOc1ccc2c(c1)-c1c(ssc1=S)C(C)(C)N2C(=O)c1ccco1,0,4,0,12,16,32
CCOc1ccc(NC(=O)CC2C(=O)N(CC)C(=S)N2CCN2CCOCC2)cc1 (stereo not given),0,-9,1,14,6,-15
CC(C)COc1ccc(C(=O)N2C(=O)c3ccc(N)cc3C2=O)cc1,.,-19,3,-12,-2,-1
CC1C(=O)N2CCCc3cc(NS(=O)(=O)c4ccccc4)cc1c32 (stereo not given),.,.,.,.,-3,9
Cc1ccc(SCCC(=O)N2CCC(C)CC2)cc1,0,-11,3,.,20,58*
CCOC(=O)Cc1csc(SCC(=O)Nc2cccc(Cl)c2)n1,0,-4,1,.,19,58*
c1ccc(CSc2nnc(-c3ccco3)o2)cc1,.,-24,3,4,12,16
COCCN1CCN(C(=O)c2cc(COc3cc(C)ccc3C)on2)CC1,.,.,.,.,20,30
O=C1c2ccccc2S(=O)(=O)N1CC1CC(c2ccccc2)=NO1 (stereo not given),0,-5,1,15,.,.
CC(=O)Nc1ccc(N=Cc2c(O)c3ccccc3oc2=O)cc1,.,.,.,.,26,63*
COc1cc(Cl)ccc1OCc1cc(C(=O)N2C[C@@H]3CCC[C@H]2C3)no1,.,.,.,.,32,56*
Cc1ccc(N(CC(=O)NCCSCc2ccco2)S(C)(=O)=O)cc1,0,-17,1,.,-54*,-62
SMILES,Hsp70 act,S1P4 antag,S1P4 ag,S1P3 antagonist,HSF1 inhib,HSF-1 act
CC(=O)NC(c1ccc(C(C)C)cc1)c1ccc2cccnc2c1O (stereo not given),.,.,.,.,-52*,-54
CCCCOc1ccc(C(=O)N2CCCCCC2)cc1,0,3,1,32,2,4
Cn1nccc1C(=O)Nc1ccc2c(c1)OCCO2,1,-27,1,-15,-44,-50
CCCCCCNCC(=O)N1CCC(Cc2ccccc2)CC1,.,.,.,.,-3,-5
CCOC(=O)CN(C#N)c1nc(N(C)C)nc(N(C)C)n1,0,-15,2,-5,11,9
COc1cc2c(cc1OC)/C(=C/C(=O)c1ccc(C)cc1)NCC2,.,.,.,.,-80*,-83
O=C(COC(=O)C1CCCC1)Nc1ncc(Cl)cc1Cl,.,.,.,.,-7,-12

# Source: PubChem BioAssay (several laboratories)
